The list is not random: actives were taken first. Their share in the collection is about 6.8%.
Cy5 interf NS3h – counter-screen for HCV NS3 helicase inhibitors: fluorescence interference; Cy5-dT15 DNA with NS3h; actives lie on both sides; signal over control mean, under 1 quenches; fluorescence interference ratio at 100 µM; 16,000 tested, 6% active; AID 720488;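 active = compound fluorescence over control fluorescence at most 0.8, a quencher, or at least a set upper limit, an enhancer; inactive = ratio between 0.8 and the set upper limit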
NS3h inh CB – blocks HCV NS3 helicase binding to DNA; NS3h Cy5-dT15 DNA binding, fluorescence polarization; inhibition, % at 100 µM; 16,000 tested, 1.6% active; AID 687043;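 active = inhibition above the average over every tested compound plus 3 SD, cut at about 40% in these data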
* = called active by the depositor.

SMILES	Cy5 interf NS3h	NS3h inh CB
CSc1ccccc1NC(=O)c1nn2c(c1Br)NC(c1cccs1)CC2C(F)(F)F (centres undefined)	0.74*	9
COc1ccc(CSc2nnc(SCc3ccc(OC)cc3)s2)cc1	1	0
CC(NC(=O)c1cc2nc(-c3ccco3)cc(C(F)(F)F)n2n1)C1CC2CCC1C2 (centres undefined)	0.7*	20
CCn1cc(/C=C2/C(=O)NN(c3ccccc3)C2=O)c2ccccc21	0.97	20
O=C(Nc1ccc2oc(-c3ccncc3)nc2c1)c1ccccn1	1.2*	33
COc1ccc(Cl)cc1NC(=O)CSCc1cccc(Br)c1	0.91	10
CCOc1ccc(NC(=S)NC(=O)c2ccc(OC)cc2)c([N+](=O)[O-])c1	1	8
CN1C(=O)/C(=C\c2ccc(OCc3cccc4ccccc34)cc2)SC1=S	1.1	-1
Cc1ccc(C(=O)O/N=C(/N)c2ccc(Br)cc2)cc1[N+](=O)[O-]	0.78*	18
Cc1ccc(OCC(=O)Nc2ccc(I)cc2Cl)cc1C	1	-3
COc1cccc(OCCOc2cccc(/C=C3/SC(=S)NC3=O)c2)c1	0.92	20
O=C(NCc1cccnc1)c1cnn2c1NC(c1ccc(F)cc1)CC2C(F)(F)F (centres undefined)	0.97	5
Cc1ccc(/C(N)=N\OC(=O)COc2ccccc2)cc1	1	5
NC(=O)C(=O)NCc1ccc(Cl)cc1	0.65*	3
CCOC(=O)c1ccc(NC(=S)NC(=O)c2ccco2)cc1	0.94	7
O=C(Nc1ccccc1)Nc1nnc(SCc2ccccc2F)s1	1.2*	-4
COc1ccc(C2CC(C(F)(F)F)n3ncc(C(=O)NC(C)(C)C)c3N2)cc1 (centres undefined)	0.69*	8
CCc1ccc(NC(=O)C(=O)NCCN2CCN(C(=O)C(c3ccccc3)c3ccccc3)CC2)cc1	0.96	11
Cc1ccc(COc2ccccc2C=C2C(=O)NC(=S)NC2=O)cc1	0.95	19
COc1ccc(/C=C2/C(C)=C(C#N)c3nc(N)c(C#N)c(C)c32)cc1Br	0.96	14
O=S(=O)(c1ccc2c(c1)C(=NO)c1cc(S(=O)(=O)N3CCCC3)ccc1-2)N1CCCC1	1	0
CC1CC/C(=C\C=C\N(C)C)C(=O)/C1=C/C=C/N(C)C (centres undefined)	0.72*	28
Cc1ccc(C(=O)N/C(=C\c2cccc([N+](=O)[O-])c2)C(=O)N2CCCCC2)cc1	0.95	4
O=C(O)C1C2C=CC(C3CC23)C1C(=O)Nc1ccc(F)cc1 (centres undefined)	0.69*	-12
Cc1ccc(S(=O)(=O)OCP(=O)(c2ccccc2)c2ccccc2)cc1	0.77*	9
SMILES	Cy5 interf NS3h	NS3h inh CB
C/C(=N/N=C1\NC(=O)C(CC(=O)Nc2ccc(Cl)cc2)S1)C(C)(C)C (centres undefined)	0.95	6
Ic1ccc(-c2nc(-c3ccncc3)no2)cc1	1.1	2
O=C(Nc1cccc(Cl)c1)c1cc2nc(-c3ccc4c(c3)OCO4)cc(C(F)(F)F)n2n1	0.67*	-10
O=C(O)C(C(=O)O)C1c2ccccc2Oc2ccccc21	1	12
N/C(=N/OC(=O)c1ccc(I)cc1)c1ccc([N+](=O)[O-])cc1	0.95	3
CCN(CC)C(=O)CN(c1cc(Cl)ccc1OC)S(=O)(=O)c1ccc(C)c([N+](=O)[O-])c1	1.1	12
N#Cc1ccccc1NC(=O)NS(=O)(=O)c1ccccc1Cl	0.99	-1
Cc1ccc(C(=O)N/C(=C\c2cccc(Oc3ccccc3)c2)C(=O)NCCN2CCOCC2)cc1	0.95	15
COC(=O)c1cccc(-c2ccc(/C=C3/C(=O)NN(c4cccc(Cl)c4)C3=O)o2)c1	0.77*	12
COc1ccc(NC(=O)c2ccc(N(C)S(=O)(=O)c3ccccc3)cc2)cc1OC	0.89	16
Cc1ccc(NC(=O)CN(c2ccc(F)cc2)S(=O)(=O)c2ccccc2)cc1C	0.95	12
COc1cc(C=C2C(=O)NC(=S)NC2=O)cc(Br)c1O	1	31
O=C(O)c1cnn2c1NC(c1ccc(F)cc1)CC2C(F)(F)F (centres undefined)	0.95	-4
O=C(O)CN(c1ccccc1)S(=O)(=O)c1ccccc1[N+](=O)[O-]	1	2
C=CCN1C(=O)C(Cc2ccc(OC)cc2)S/C1=N/N=C\c1cccs1 (centres undefined)	0.98	20
CCC1CCCCN1C(=O)c1cnn2c(C(F)(F)F)cc(-c3ccc(C)cc3)nc12 (centres undefined)	1.1	17
COc1ccc(N)cc1-n1c(C)ccc1C	0.4*	4
COC(=O)c1c(C)oc2ccc(OC(=O)c3ccccc3)cc12	1	8
Cc1ccccc1NC(=S)NCCOc1ccccc1Cc1ccccc1	0.6*	10
COc1ccc(/C=C2/SC(=Nc3ccc(F)cc3)NC2=O)c(OC)c1	0.93	-25
CCOC(=O)c1sc(NC(=O)c2nn3c(c2Cl)NC(c2cccs2)CC3C(F)(F)F)c(C(=O)OCC)c1C (centres undefined)	1	16
CCN1C(=O)/C(=C\c2ccc(N(C)C)cc2)SC1=S	1.2*	11
CNC(=O)OC12CC3CC(C)(CC(C)(C3)C1)C2	0.87	-5
CCN(CC)c1ccc(NC(=O)CCN2C(=O)c3ccccc3C2=O)cc1	0.6*	2
CN1C(=O)C(=Cc2ccc(OCc3cccc(C(=O)O)c3)cc2)C(=O)N(C)C1=O	1	6
SMILES	Cy5 interf NS3h	NS3h inh CB
CC(=O)NC12CC3CCC(CC(C3)C1)C2	0.97	-12
C/C(=N/N=C1\NC(=O)C(CC(=O)Nc2ccc(C(=O)O)cc2)S1)c1ccc([N+](=O)[O-])cc1 (centres undefined)	1.1	7
O=C(Nc1ccccc1)Nc1ncccn1	0.78*	12
Cc1nc(N=C(N)NC(=O)c2ccccc2N)nc2ccccc12	1.2*	17
O=C(Nc1ccc(F)cc1F)c1cnn2c1NC(c1ccco1)CC2C(F)(F)F (centres undefined)	1	11
CCCOc1cccc(-c2nnc(NC(=O)Nc3cccc(Cl)c3)s2)c1	1	1
COc1cc(NC(=O)C(F)(F)F)c(Cl)cc1NC(=O)c1ccccc1	0.93	43*
CCN(CC)CCN1C(=O)C(O)=C(C(=O)/C=C/c2ccccc2)C1c1ccc(Br)cc1 (centres undefined)	1.1	8
O=C(COc1ccccc1[N+](=O)[O-])Nc1ccc(Cl)c(Cl)c1	0.99	0
O=C(Nc1ccccc1)Nc1nnc(SCc2ccc(F)cc2)s1	0.99	17
Cc1cc(C)n2nc(-c3ccc(F)cc3)cc2n1	0.67*	21
COc1ccc(C(=O)NC(Nc2ccc(Cl)cc2)C(Cl)(Cl)Cl)cc1OC (centres undefined)	0.94	9
CCN(CC)C1=NS(=O)(=O)c2ccccc21	1	-4
CC(=O)Nc1ccc(-n2c(C)cc(/C=C(/C#N)C(=O)Nc3ccc(Cl)cc3)c2C)cc1	1	11
COc1ccc(C(=O)NCCSCc2ccccc2Cl)cc1	0.99	20

Source: PubChem (Milwaukee Institute for Drug Discovery)
